# Tests used:
# Experiment in all cases: PBM binding z-score (relative to random genomic background probes); higher = stronger binding; sequences stand for … in GC…GCGATTGACAGCGTAGAATGAAGG
# [1] = system: RARb homodimer (NR concentration 270 nM)
# Outline: (§1)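 For binding z-scores, the reference was random background probes on custom Agilent 4×180K protein-binding microarrays. These arrays were incubated 1 h with ligand-free nuclear receptor dimers in PBS pH 7.4, 2% milk, 0.02% Triton X-100, 1 mM DTT, 0.2 mg/mL BSA and 0.4 mg/ml salmon testes DNA. Fluorescence was scanned after antibody detection of each partner (one per run) and regression-normalized.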
# [2] = system: RARg:RXRa (NR concentration 270 nM, RXRa partner concentration 90 nM)
# Outline: as §1
# [3] = system: RARg homodimer (NR concentration 270 nM)
# Outline: as §1
# [4] = system: RXRa DBDmut IVT, anti-RXR (DBD mutation: RXRa K156A/R161A, NR concentration 90 nM)
# Outline: as §1
# [5] = system: RXRa homodimer (NR concentration 180 nM)
# Outline: as §1
# [6] = system: THRa:RXRa (NR concentration 90 nM, RXRa partner concentration 90 nM)
# Outline: as §1
# [7] = system: THRa homodimer (NR concentration 90 nM)
# Outline: as §1
# [8] = system: VDR homodimer (NR concentration 270 nM)
# Outline: as §1
Sequence,PBM binding z-score [1],PBM binding z-score [2],PBM binding z-score [3],PBM binding z-score [4],PBM binding z-score [5],PBM binding z-score [6],PBM binding z-score [7],PBM binding z-score [8]
CAAACTAGGTCACGAAATGTCAAAGTCGAATGAC,3.6,4.86,5.58,2.02,3.79,3.51,1.5,1.1
CGAACTTGGTCAAGGACAGTGAATCTCCGCACGC,0.692,0.479,1.1,0.243,0.275,1.89,1.37,-0.254
ATCGAAAGGTCGCGAGGTGAGTATACAGAAAGGC,3.4,5.11,4.94,0.903,5.7,3.45,0.86,0.971
GATACAGGGTCCGCTAGAGGCCAGAGTATGGAAA,0.0694,0.628,0.211,-0.114,-0.246,0.0317,-1.09,-0.148
CCTCGGACGACAACAGGAGGTCAGAGCTGCCAGA,2.97,1.95,1.99,-0.432,1.84,1.92,0.602,0.934
TCTAGCAGGCTAGAGGGTCACTCAAGAGGTACGG,2.47,2.08,1.81,0.0423,2.42,1.59,-0.445,0.31
CAAACTAGGTCAAAGGTCTAAGTCGAGCCAACCA,2.9,4.76,4.45,1.96,4.93,3,0.688,1.09
